Experimental findings from PubChem BioAssay AID463173 (ICCB-Longwood Screening Facility, Harvard Medical School, 2010) are described below.

Among all 52,000 compounds or so, about 4,300 (8.3%) were called active. Cut-off read from the data, not from the text of the source: active = survival mostly below about 52% (no sharp cut-off); inactive = mostly above about 56%. For the sample, actives were picked, then their nearest neighbours and some compounds at random.

The subject of the assay is DeltatarO mutant. As to the kind of experiment: growth inhibition of S. aureus wild type versus tarO mutant, primary screen, teichoic acid synthesis inhibitors, RN4220, OD600 (AID 463173). To be noted: OD600, 18 h, active compounds read low, screened at 18.75 µg/mL (by protocol).
Take `COC(=O)c1ccc(Nc2nc(-c3ccc(C)cc3)nc3ccccc23)cc1`: the survival is 9% (active). To `O=C(NCc1ccccc1Cl)C(=O)NCC(c1ccco1)S(=O)(=O)c1cccs1` (configuration not stated) belongs 55% (inactive); to `O=C(CCn1c(=O)c2cccn2c2cccnc21)NCc1ccccc1F`, 100% (inactive). Regarding `COc1ccccc1N1CCN(C(=O)Cc2c(C(=O)O)c(C)cn2C)CC1`, the survival is -5% (active). To `COc1ccc(-n2nc(C(=O)N3CCC(C)CC3)c3c4ccccc4n(C)c3c2=O)cc1Cl` belongs 87% (inactive). Turning to `COc1ccccc1NC(=O)c1cc(S(=O)(=O)N(C)C2CCCCC2)ccc1F`, the survival was 85% (inactive). To `COc1ccc(NC(=O)C2=CC(c3cccs3)=NS(=O)(=O)N2C)cc1` belongs 94% (inactive); to `COc1ccc(-c2nc3ccccc3s2)cc1NC(=O)COc1cccc(C)c1`, 16% (active); to `OCCN(Cc1ccccc1)Cc1ccccc1O`, 102% (inactive). As to `O=S(=O)(Nc1ccc2nc(-c3cccc(Cl)c3)oc2c1)c1ccccc1`, the survival is 52% (inactive). To `COc1ccc2oc(=O)c(C(=O)Nc3ccc(C(=O)O)cc3)cc2c1` belongs 136% (inactive); to `COc1ccc2sc(N(Cc3cccnc3)C(=O)c3cccs3)nc2c1`, 76% (inactive); to `Cn1cccc1/C=N/NC(=O)c1ccccn1`, 77% (inactive). In the case of `CCOC(=O)c1cc(NC(=O)c2ccc(OC)cc2)c(=O)n2c1oc1ccc(Cl)cc12`, the survival is 46% (active). To `C=CCNC(=O)Cc1c(O)c2ccccc2[nH]c1=O` belongs 101% (inactive); to `COc1ccccc1Cc1nc2ccccc2nc1SCC(=O)NCc1ccccc1Cl`, 135% (inactive); to `COc1ccc(/C=C(/C#N)c2nc(-c3ccc(-c4ccccc4)cc3)cs2)cc1`, 73% (inactive). To `CCOc1ccc(NC(=O)Cn2c3ncccc3c(=O)n2-c2ccc(CC)cc2)cc1` belongs 85% (inactive); to `O=C1C(c2ccc(F)cc2)N(Cc2ccccc2Cl)C(=O)CN1C1CCCCC1` (configuration not stated), 81% (inactive); to `COc1cc(OC)cc(-c2nc(-c3cccc(C)c3)no2)c1`, -3% (active). Take `CCc1c(C)sc2c1CCN(C(=O)Nc1ccccc1C(=O)OC)C2c1ccc(F)cc1` (configuration not stated): the survival was 105% (inactive). To `COc1ccc(-c2cc(-c3ccccc3)nc(SCC(=O)Nc3ccccc3C)c2C#N)cc1` belongs 56% (active); to `CCOc1ccc(S(=O)(=O)N2CCN(c3cc(Cl)ccc3Cl)CC2)c2ccccc12`, 64% (inactive); to `COc1cc(C2CC(=O)c3c([nH]c(C(=O)OCc4ccc(C)cc4)c3C)C2)cc(OC)c1OC` (configuration not stated), 83% (inactive). `CCc1c(C)nc2cc(-c3ccccc3)[nH]n2c1=O`: the survival is 73% (inactive).

In the case of `O=C(NCc1ccc2c(c1)CCN2C(=O)c1ccncc1)c1ccccc1F`, the survival was 117% (inactive). To `CCOC(=O)c1ccc(NC(=O)c2sc3ccccc3c2Cl)cc1` belongs 67% (inactive); to `O=C(CCC1N=C2c3ccccc3N=C(SCC(=O)Nc3ccccc3F)N2C1=O)NCc1cccs1` (configuration not stated), 96% (inactive); to `CC(C)C(=O)NS(=O)(=O)c1ccc(NC(=O)c2ccco2)cc1`, 90% (inactive). To `O=C(c1cccn1-c1nnc(N2CCCC2)s1)N1CCN(c2ccc(F)cc2)CC1` belongs 118% (inactive). In the case of `CC(=O)c1ccc(Oc2nc(C)nc3c2oc2ccccc23)cc1`, the survival is 92% (inactive).

`CCOc1ccc(C2Nc3c(C)cccc3-c3cc(C)nn32)cc1` (configuration not stated): the survival was 0% (active).

With `O=C(Cc1ccc(F)cc1)Nc1nncs1`, the survival was 99% (inactive).

Turning to `CCOCCc1nn2c(=O)cc(COC(=O)COc3ccc(C)c(C)c3)nc2s1`, the survival is 89% (inactive).

For the compound `COC(=O)c1cccc2c1NC(c1cccnc1)C1CC=CC21` (configuration not stated), the survival was 101% (inactive).

`O=C(CSc1nnc(-c2ccc(F)cc2)o1)N1CCCc2ccccc21`: the survival is 72% (inactive).

In the case of `CCOc1ccc(-n2c(SCC(=O)Nc3ccccc3OC)nc3c(oc4ccccc43)c2=O)cc1`, the survival is 69% (inactive).

Regarding `Cc1cccc(OC(=O)CSc2nnc(-c3ccc4c(c3)OCO4)o2)c1C`, the survival was 72% (inactive). With `Cc1cccc(C(=O)Nc2sc3c(c2C(=O)NC(C)C)CCCC3)c1`, the survival was 46% (active).

Consider `COc1ccccc1C(=O)Nc1ccc(-c2cc(C(F)(F)F)nn2-c2ccccc2)cc1`, for which the survival was 45% (inactive). To `Cc1ccc(NC(=O)Cn2c(=O)nc(-c3ccccc3F)c3cc(Cl)ccc32)c(Br)c1` belongs 79% (inactive); to `CCC(Cn1nnc2ccccc2c1=O)NC(=O)Nc1cc(Cl)ccc1OC` (configuration not stated), 71% (inactive); to `Cc1ccc(NC(=O)c2ccc(N(Cc3ccccc3)S(C)(=O)=O)cc2)cc1`, 64% (inactive).

With `O=C(CSc1oc(-c2ccco2)nc1S(=O)(=O)c1ccc(Br)cc1)c1ccccc1`, the survival was 47% (active). To `CCN(CC)C(=O)c1sc(NC(C)=O)c(C(=O)OC)c1C` belongs 99% (inactive); to `COc1ccccc1CNC(=O)c1sc2nc3n(c(=O)c2c1C)CCC3`, 103% (inactive); to `CCOC(=O)c1c(C)sc(-c2c(-c3cc(C)ccc3C)[nH]c3c2c(=O)[nH]c(=O)n3C)c1O`, 40% (active). To `O=C(CC1CCCCC1)N1CCN(c2ccccc2)CC1` belongs 82% (inactive); to `O=C(COc1ccccc1F)Nc1ccc2oc(-c3cccc(Cl)c3)nc2c1`, 102% (inactive); to `CN1C(C(=O)Nc2cccc(O)c2)=CC(c2cccs2)=NS1(=O)=O`, 87% (inactive). Consider `Cc1ccc(CN(Cc2ccco2)C(=O)c2cccc(C)c2)cc1`, for which the survival was 68% (inactive). To `Cn1nc(-c2ccc(OCC(=O)Nc3cccc(C(F)(F)F)c3)cc2)c2ccccc2c1=O` belongs 78% (inactive); to `CCCc1cnc2c(c1SCC(=O)Nc1c(C)cc(C)cc1C)c(=O)n(C)c(=O)n2C`, 94% (inactive). To `Cc1ccc2ncc(S(=O)(=O)c3ccccc3)c(N3CCCCC3C)c2c1` (configuration not stated) belongs 7% (active); to `COC(=O)CSc1ncc2c(n1)-c1ccccc1N(Cc1ccc(Cl)cc1)S2(=O)=O`, 69% (inactive); to `Cc1ccc(-n2ncc(C(=O)N3CCN(c4ccccn4)CC3)c2C2CCN(C(=O)OC(C)(C)C)CC2)cc1`, 81% (inactive). Take `CC(C)(C)OC(=O)N1CC2C(C1)C2NC(=O)c1nsc(Cl)c1Cl` (configuration not stated): the survival is 82% (inactive). As to `Cc1sc(-c2cc3c([nH]c2=O)CC(c2ccccc2)CC3=O)nc1-c1ccc(Cl)cc1` (configuration not stated), the survival is 73% (inactive). To `CCCCCCSc1nc(N)c2c3c(sc2n1)CCCC3C` (configuration not stated) belongs -7% (active); to `O=C(CC1C(=O)N(c2ccc(F)cc2)C(=O)N1Cc1ccc2c(c1)OCO2)Nc1ccc(Cl)cc1` (configuration not stated), 43% (active); to `CCOC(=O)c1c(NC(=O)/C=C/c2ccc(C)cc2)sc(C(C)=O)c1C`, 79% (inactive). To `CCC(CC)C(=O)Nc1cc(-c2ccccc2F)nn1-c1ccccc1` belongs 76% (inactive); to `CCCCN(CC)C(=O)c1c[nH]c2ccc(S(=O)(=O)N(C)c3ccc(Cl)cc3)cc2c1=O`, 95% (inactive). As for `CSc1ccc(C2c3[nH]c4ccccc4c3CCN2C(=O)CCC2CCCC2)cc1` (configuration not stated), the survival is 74% (inactive). To `CCOc1ccc(C2CC(=O)Nc3nc(SCc4ccccc4C)[nH]c(=O)c32)cc1OC` (configuration not stated) belongs 103% (inactive); to `Cc1ccc(-n2nnnc2CNC(=O)c2cc(C(F)(F)F)cc(C(F)(F)F)c2)cc1C`, 0% (active). To `COc1ccc(C2CC(=O)Nc3c2c(=O)[nH]c2nc4ccccc4n32)cc1` (configuration not stated) belongs 66% (inactive); to `CCC(=O)N1CCc2cc(S(=O)(=O)CCC(=O)N3CCN(c4cccc(C)c4)C(C)C3)ccc21` (configuration not stated), 76% (inactive); to `CCOC(=O)c1ccc(Nc2c(-c3ccc(O)cc3)nc3nc[nH]n23)cc1`, 91% (inactive). For the compound `CCc1cccc(C)c1Nc1c(-c2ccc(SC)cc2)nc2sccn12`, the survival is 50% (inactive).

For the compound `O=[N+]([O-])c1ccc(C(c2sc3nc(-c4ccco4)nn3c2O)N2CCN(Cc3ccccc3)CC2)cc1` (configuration not stated), the survival is 79% (inactive). For `CCn1cc2nc(SCc3ccc(C)cc3)n(CCc3ccccc3)c(=O)c2n1`, the survival was 78% (inactive). To `CCOc1ccccc1NC(=O)C1CCN(S(=O)(=O)c2cccc3nonc23)CC1` belongs 74% (inactive); to `CCOC(=O)c1c(S(=O)(=O)NCC(=O)N2CCN(c3cc(C)ccc3C)CC2)c(C)n(C)c1C`, 71% (inactive). Turning to `CCC(=O)N1CCc2cc(Br)cc(S(=O)(=O)CCC(=O)NCCc3ccc(Cl)cc3)c21`, the survival is 70% (inactive). To `CC(=O)c1cccc(NC(=O)CN2C=NS(=O)(=O)c3ccc(C)cc32)c1` belongs 89% (inactive); to `O=C1CS/C(=N/c2nc(-c3ccccc3)cs2)N1`, 83% (inactive). On to `COc1ccc(NC(=O)CC2C(=O)N(c3cccc(C)c3)C(=O)N2C2CCCCC2)cc1` (configuration not stated), for which the survival is 69% (inactive). To `CCOC(=O)c1cc2c(=O)n3ccccc3nc2n(Cc2ccco2)c1=NC(=O)c1ccc(OC)cc1` belongs 34% (active). To `CCN(CC)c1ccc(NC(=O)c2ccccc2F)cc1` belongs 63% (active).

Consider `COc1cc(NC(=O)Cn2c(=O)n(Cc3ccccc3)c(=O)c3oc4ccccc4c32)cc(OC)c1`, for which the survival was 85% (inactive). As to `COc1cccc(-c2nnc(SCC(=O)N3CCCCC3)o2)c1`, the survival is 98% (inactive). In the case of `COc1ccc(CNC(=O)c2ccc3c(c2)N(Cc2ccccc2C)C(=O)c2ccccc2S3=O)cc1` (configuration not stated), the survival is 99% (inactive).

For `O=C(NCC1CCCO1)C1CCCN1C(=O)Nc1ccc(Cl)cc1` (configuration not stated), the survival is 84% (inactive).

As for `CCOc1ccc(CNC(=O)c2cc3oc4ccccc4c3n2C)cc1`, the survival is 95% (inactive). To `O=c1oc2ccccc2c(O)c1CN1CCCCC1` belongs 25% (active); to `O=S(=O)(c1ccccc1)c1nnn2c1nc(N1CCN(c3ccccc3)CC1)c1cc(Cl)ccc12`, 91% (inactive); to `COc1ccc(NC(=O)Cn2c(=O)n(-c3ccc(CC(=O)NCC4CCCO4)cc3)c(=O)c3ccccc32)c(OC)c1` (configuration not stated), 102% (inactive). To `Cn1c(SCc2ccccc2)nnc1C1CCCN1CC(=O)N1CCN(c2ccc(F)cc2)CC1` (configuration not stated) belongs 70% (inactive); to `O=c1cc(CSc2n[nH]c(-c3ccccc3)n2)[nH]c2ccccc12`, 129% (inactive). For `COc1ccc(CNC(=O)CSc2c3c(nc4ccc(Cl)cc24)CCCC3)cc1`, the survival is 77% (inactive).

Take `Cc1cccc(N2CCN(C(=O)CCS(=O)(=O)c3ccc4c(c3)CC(=O)N4C)CC2C)c1` (configuration not stated): the survival was -2% (active).
